Growth data for 13 compounds are collected here from PubChem BioAssay (NCI).

Among the test systems are SR leukemia; RPMI-8226 leukemia; OVCAR-8 ovarian; OVCAR-5 ovarian; OVCAR-4 ovarian; SK-OV-3 ovarian; IGROV1 ovarian; OVCAR-3 ovarian; HS 578T breast; NCI/ADR-RES ovarian.
Experiment in all cases: NCI-60 one-dose screen, 48 h (100 = growth as untreated, 0 = no growth, -100 = all killed)
Conditions in all cases: 10 µM

Each structure is given as a SMILES string. About 83,000 compounds went through this panel and 20% of them were active in at least one assay; those are over-represented in the sample as a whole.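 The test compound was applied at a single concentration to cells in 96-well plates for 48 hours, and percent growth was recorded.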 Values without a mark were called inactive. The source made the active and inactive calls. How the source made its calls: active means growth percent below 10; inactive means the rest.

As for `O=S(=O)(Nc1ncccn1)c1ccc(-n2c(-c3ccc(Br)cc3)nc(-c3ccccc3)c2-c2ccccc2)cc1`, the growth in the assay with SR leukemia was 45.2%; in the assay on RPMI-8226 leukemia, 33.8%; in the assay on OVCAR-8 ovarian it was 50.5%; in the assay with OVCAR-5 ovarian, 70.5%; in the assay with OVCAR-4 ovarian, 57.7%; in the assay on SK-OV-3 ovarian, 76.4%. Further, the growth is 51.6% in the assay with IGROV1 ovarian, 48.2% in the assay with OVCAR-3 ovarian, 20.4% in the assay with HS 578T breast and 33.6% with NCI/ADR-RES ovarian.
With `COc1ccc(OC)c(-c2cc(-c3c[nH]c4ccccc34)nc(N)c2C#N)c1`, the growth with SR leukemia was 8.54% (active); in the assay on RPMI-8226 leukemia, 6.3% (active); in the assay with OVCAR-8 ovarian, 6.52% (active); in the assay with OVCAR-5 ovarian, 15.1%; with OVCAR-4 ovarian, 22.9%; in the assay on SK-OV-3 ovarian, 34.3%. Also, the growth in the assay on IGROV1 ovarian is 15.9%; in the assay on OVCAR-3 ovarian it was -23.5% (active); in the assay on HS 578T breast, -16.5% (active); with NCI/ADR-RES ovarian, -34.1% (active).
Regarding `CC(=O)C1=C(C)NC(SCC(=O)Nc2ccc(S(=O)(=O)Nc3cc(C)on3)cc2)=NC1c1ccccc1` (stereo not given), the growth with SR leukemia is 94.1%; in the assay on RPMI-8226 leukemia it was 99.8%; with OVCAR-8 ovarian, 107%; with OVCAR-5 ovarian, 109%; in the assay on OVCAR-4 ovarian, 100%; in the assay on SK-OV-3 ovarian it was 101%. Moreover, the growth with IGROV1 ovarian was 114%; in the assay with OVCAR-3 ovarian, 107%; in the assay with HS 578T breast, 95.6%; with NCI/ADR-RES ovarian, 103%.
Take `Cc1ccc2nc(-c3ccc(-c4nnc(SCC(=O)Nc5ccc(Cl)cc5)o4)cc3)[nH]c2c1`: the growth is 21.8% with SR leukemia; 43.2% with RPMI-8226 leukemia; -11.8% (active) with OVCAR-8 ovarian; 63.1% in the assay with OVCAR-5 ovarian; 4.47% (active) with OVCAR-4 ovarian; 79.3% in the assay on SK-OV-3 ovarian. Also, the growth with IGROV1 ovarian is 37.8%; in the assay on OVCAR-3 ovarian it was 24%; in the assay with HS 578T breast, 40.5%; in the assay with NCI/ADR-RES ovarian, 23.2%.
Take `O=[N+]([O-])c1ccc(-c2nc(-c3ccccc3)c(-c3ccccc3)n2-c2ccc(S(=O)(=O)Nc3ncccn3)cc2)cc1`: the growth in the assay with SR leukemia was 45%; with RPMI-8226 leukemia, 33%; in the assay on OVCAR-8 ovarian, 54.5%; in the assay on OVCAR-5 ovarian, 72.8%; in the assay on OVCAR-4 ovarian, 66.7%; in the assay with SK-OV-3 ovarian, 104%. Besides, the growth in the assay with IGROV1 ovarian was 74.3%; in the assay on OVCAR-3 ovarian it was 51.7%; in the assay with HS 578T breast it was 37.3%; in the assay with NCI/ADR-RES ovarian, 42.4%.
With `O=C1c2ccccc2C(=O)c2c1c(C(=O)c1ccc(Cl)cc1)n1c2ccc2c3ccccc3ccc21`, the growth in the assay with SR leukemia is 104%; in the assay with RPMI-8226 leukemia it was 101%; in the assay with OVCAR-8 ovarian, 103%; in the assay on OVCAR-5 ovarian, 115%; in the assay on OVCAR-4 ovarian it was 107%; in the assay on SK-OV-3 ovarian, 95%. Moreover, the growth with IGROV1 ovarian was 105%; with OVCAR-3 ovarian, 109%; in the assay with HS 578T breast, 93.2%; in the assay with NCI/ADR-RES ovarian it was 103%.
Regarding `NS(=O)(=O)c1ccc(NC(=O)CSc2ccc(-c3ccccc3)nn2)c(Br)c1`, the growth was 85.9% in the assay with SR leukemia; 83% in the assay on RPMI-8226 leukemia; 38.3% in the assay on OVCAR-8 ovarian; 90.4% in the assay on OVCAR-5 ovarian; 53.8% in the assay on OVCAR-4 ovarian; 98.7% in the assay with SK-OV-3 ovarian. Also, the growth was 93.8% in the assay on IGROV1 ovarian, 24.9% with OVCAR-3 ovarian, 41.1% with HS 578T breast and 81.6% in the assay with NCI/ADR-RES ovarian.
On to `COc1ccc2c(c1)N=C(C(=O)O)/C2=C/c1sc(Nc2ccc(O)cc2)nc1O`, for which the growth was 24.9% in the assay on SR leukemia; 65.7% in the assay with RPMI-8226 leukemia; 80.8% with OVCAR-8 ovarian; 109% in the assay on OVCAR-5 ovarian; 74.7% with OVCAR-4 ovarian; 86.1% with SK-OV-3 ovarian. Moreover, the growth is 74.6% in the assay with IGROV1 ovarian, 72.9% in the assay with OVCAR-3 ovarian, 50.9% with HS 578T breast and 93.3% in the assay with NCI/ADR-RES ovarian.
Take `CN1CCc2c(sc3ncnc(N/N=C/c4ccc5ccccc5c4)c23)C1`: the growth with SR leukemia is 9.62% (active); in the assay on RPMI-8226 leukemia it was 42.6%; in the assay with OVCAR-8 ovarian, 78.6%; with OVCAR-5 ovarian it was 88.6%; with OVCAR-4 ovarian, 73.9%; in the assay on SK-OV-3 ovarian, 96.1%. For the same compound, the growth in the assay with IGROV1 ovarian is 87.9%; in the assay with OVCAR-3 ovarian, 75%; in the assay on HS 578T breast, 62.3%; in the assay with NCI/ADR-RES ovarian it was 76.7%.
`Cc1ccc(/C(N)=N/c2sc(-c3ccccc3)nc2-c2ccccc2)cc1`: the growth is 63.1% in the assay on SR leukemia; 59.9% in the assay on RPMI-8226 leukemia; 91.4% in the assay with OVCAR-8 ovarian; 84.1% in the assay with OVCAR-5 ovarian; 72% in the assay on OVCAR-4 ovarian; 87.1% with SK-OV-3 ovarian. The growth in the assay on IGROV1 ovarian is 94.3%; in the assay with OVCAR-3 ovarian, 84.7%; with HS 578T breast, 95%; in the assay with NCI/ADR-RES ovarian, 89.9%.
Take `C=C[C@@]12CN3CC[C@]1(O)[C@@](C(=O)OC)(CO2)c1[nH]c2ccccc2c1C3`: the growth was 75.5% in the assay on SR leukemia; 46.9% in the assay on RPMI-8226 leukemia; 62.8% in the assay with OVCAR-8 ovarian; 49.2% with OVCAR-5 ovarian; 62.3% in the assay with OVCAR-4 ovarian; 115% in the assay on SK-OV-3 ovarian. Moreover, the growth in the assay with IGROV1 ovarian is 95.2%; with OVCAR-3 ovarian, 61.6%; in the assay on HS 578T breast, 80.5%; in the assay on NCI/ADR-RES ovarian, 49.1%.
In the case of `CC1CC(c2ccc(N(C)C)cc2)=NN1c1nc(O)c(C2=c3cc(Br)ccc3=NC2=O)s1` (stereo not given), the growth in the assay on SR leukemia is 67.6%; in the assay on RPMI-8226 leukemia it was 28.1%; in the assay on OVCAR-8 ovarian, 83%; in the assay with OVCAR-5 ovarian, 123%; in the assay on OVCAR-4 ovarian, 94.5%; in the assay on SK-OV-3 ovarian it was 91.3%. Further, the growth in the assay with IGROV1 ovarian was 110%; in the assay with OVCAR-3 ovarian, 73.6%; in the assay on HS 578T breast it was 70%; in the assay on NCI/ADR-RES ovarian, 7.99% (active).
In the case of `O=C(Cn1nc(-c2ccccc2)ccc1=O)NNC(=S)NC1CCCCC1`, the growth in the assay with SR leukemia is 89.4%; in the assay with RPMI-8226 leukemia it was 97%; in the assay with OVCAR-8 ovarian it was 112%; in the assay on OVCAR-5 ovarian, 105%; in the assay with OVCAR-4 ovarian, 114%; in the assay with SK-OV-3 ovarian it was 112%. The growth with IGROV1 ovarian is 104%; with OVCAR-3 ovarian, 122%; in the assay with HS 578T breast, 101%; with NCI/ADR-RES ovarian, 105%.
